# Source: PubChem
# Tb PYK inh: qHTS of Trypanosoma Brucei Inhibitors | Potency, µM (highest dose often 76.8 µM), for inactives: at the highest dose activity, negative = inhibition, usual class: inhibitors | 410,000 tested, 0.12% active | pyruvate kinase (Trypanosoma brucei), Q57TT1 | AID 624173, 2012 | TbPYK enzyme, Kinase-Glo Plus ATP luminescence, 45 min; note: potency is the fitted concentration of half-maximal effect; nearly all actives have a fitted effect of over 50% in size
#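 Readout: single end-point luminescence (Kinase-Glo Plus, 10 min). Reaction conditions were TbPYK/substrate plus 130 uM ADP, 45 min at RT, pH 7.2 TEA buffer. No-enzyme wells served as controls, and data were normalized before concentration-response fitting.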
# Giardia FBPA inh: qHTS Assay for Inhibitors of Fructose-1,6-bisphosphate Aldolase from Giardia Lamblia | A8B2U2 | purified Giardia FBPA | Potency, µM (series often up to 59.6 µM), for inactives: top-dose activity, negative = inhibition, usual class: inhibitors | 290,000 tested, 0.71% active | AID 2451, 2010; note: potency is the fitted concentration of half-maximal effect; nearly all actives have a fitted effect of over 55% in size
# Target sequence (A8B2U2 whole entry, looked up): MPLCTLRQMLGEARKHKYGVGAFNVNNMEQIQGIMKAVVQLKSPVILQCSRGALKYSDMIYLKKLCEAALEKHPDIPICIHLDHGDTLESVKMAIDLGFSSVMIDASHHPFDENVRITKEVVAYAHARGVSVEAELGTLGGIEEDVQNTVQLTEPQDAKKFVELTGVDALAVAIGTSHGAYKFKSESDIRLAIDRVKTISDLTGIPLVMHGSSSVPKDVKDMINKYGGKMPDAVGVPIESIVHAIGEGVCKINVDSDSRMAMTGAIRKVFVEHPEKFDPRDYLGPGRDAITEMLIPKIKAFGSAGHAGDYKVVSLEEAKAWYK
#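 40 nM FBPA preincubated 10 min at RT with compound (up to 57.5 uM final), then substrate plus GAPDH/TPI/NAD/arsenate coupling and diaphorase/resazurin added. Fluorescence read after 20 min at RT, 525/598 nm.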
# Sm TGR block: qHTS Assay for the Inhibitors of Schistosoma Mansoni Peroxiredoxins; Schistosoma mansoni thioredoxin glutathione reductase (TGR), Q962Y6; purified TGR, DTNB reduction, TNB absorbance 405 nm; Potency, µM (doses to about 114 µM), for inactives: at the highest dose activity change, negative = inhibition, actives largely listed as inhibitors; 360,000 tested, 3% active; AID 485364, 2010; note: potency is the fitted concentration of half-maximal effect; nearly all actives have a fitted effect of over 60% in size
#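 TGR 20 nM + NADPH 100 uM (dispensed conc.), cpd preinc 15 min RT; start with NADPH (500 uM addition) then DTNB (15 mM addition). Kinetic TNB absorbance, 405 nm filter. Four-parameter Hill fit across titration.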
# FMDV antiviral: High Throughput Screening for Foot and Mouth Disease Virus Antivirals. FMDV antiviral cell-based qHTS. 410,000 tested, 1.2% active. Potency, µM (top dose mostly 57.9 µM), for inactives: at the highest dose activity change, negative = inhibition, most hits filed as inhibitors; calls by dose curve; tested in HEK293T cells; note: read-out not given here; potency is the fitted concentration of half-maximal effect; nearly all actives have a fitted effect of over 45% in size
# HCMV antiviral: qHTS Assay for inhibitors of the human cytomegalovirus (HCMV). activity change, negative = inhibition, % at 57.5 µM. 410,000 tested, 4.5% active. AID 1259415, 2018. HFF cells, HCMV-luciferase reporter, 72 h; hits give low values; in the data active = activity change below about -60%; inconclusive = no clear call, values can overlap the other calls; inactive = above about -39%
#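 Screen run at 2 compound doses on HFFs infected with reporter HCMV, MOI 1 PFU/cell. Luciferase activity from cell lysates at 72 h post infection gave inhibition relative to buffer-only and Salinomycin wells.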
# RE007 growth inh: qHTS Assay for Inhibitors of the HIV-1 protein Vpr; S. pombe RE007 Vpr strain, BacTiter-Glo ATP luminescence, 24 h; Potency, µM (titrated, usually from 92.2 µM), for the others: at the top dose activity change, negative = less growth, actives largely listed as inhibitors; 360,000 tested, 0.21% active; AID 651644, 2012; active = well fitted falling curve with a large enough effect; inconclusive = small, poorly fitted or top-dose-only effect; inactive = no such curve, though single readings can be large or run the other way; note: potency is the fitted concentration of half-maximal effect; nearly all actives have a fitted effect of over 50% in size
#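 Fission yeast strain RE007, carrying one chromosomally integrated HIV-1 vpr copy, was seeded at OD 0.01 in PMG+AL medium with 23 nL pinned compound. After 24 h at 30 °C and 99% humidity, viability was read by BacTiter-Glo luminescence.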
# * hit, by the source's call; u = inconclusive; x = no result shown; ! = a repeat was not active; [ ] = another dose, or the depositor's remark. Sampled rows, rich in hits. Any-hit rate of the full collection: about 7.7%. Unless noted, calls come from the whole dose curve; as a rule, active = well fitted curve in the direction sought with a large enough effect; inconclusive = small, poorly fitted or top-dose-only effect, or another doubt; inactive = no such curve, though single readings can be large; an effect the other way counts as inactive or inconclusive. % is set by controls: 0 for no effect and ±100 for the full control effect.
SMILES,Tb PYK inh,Giardia FBPA inh,Sm TGR block,FMDV antiviral,HCMV antiviral,RE007 growth inh
Cc1cc(N)ncc1[N+](=O)[O-],-6%,x,x,11%,55,-6%
COc1ccccc1OC(C)C(=O)N1CC(=O)Nc2ccccc21 (stereo not given),-13%,-3%,-6%,-2%,-72*,-12%
COc1cc(/C=C/C(=O)O[C@H]2CC[C@]34C[C@]35CC[C@]3(C)[C@@H]([C@H](C)CCC=C(C)C)CC[C@@]3(C)C5CCC4C2(C)C)ccc1O (stereo not given in full),0%,x,x,x,x,x
Cc1cnc(-n2ncc(C(=O)N(C)CCc3ccccn3)c2-c2cccs2)nc1-c1ccc(F)cc1,x,x,x,-15%,x,x
COc1ccccc1NC(=O)CN1CCCN(S(=O)(=O)c2ccc(Br)cc2)CC1,-8%,x,2%,u,-6,x
CCCCOCC1CN(CCCC)S(=O)(=O)c2c(cccc2N2CCCCC2)O1 (stereo not given),x,x,x,x,-1,x
Cc1cc(S(=O)(=O)NC(C)C)ccc1OCC(=O)N1CCOCC1,-2%,8%,-10%,16%,28,18%
Cc1ccccc1-c1nc(CS(=O)CC(=O)NC2CCCCC2)c(C)o1 (stereo not given),-10%,x,40µM*,93%,-9,-12%
CCCSc1nc(=O)c2c(n1C)NC(=O)CC2c1cccc(F)c1F (stereo not given),-6%,x,-2%,4%,-10,x
CCN(Cc1ccccc1)c1ccc(/C=N/N=C(N)N)cc1,-10%,0%,-10%,u,-62*,74%
COc1ccc(NC(=O)c2sc3nc4c(cc3c2N)CN(Cc2ccccc2)CC4)cc1,0%,x,2%,-7%,3,x
COc1ccccc1OCCn1cc(C(=O)c2ccco2)c2ccccc21,3%,-5%,0%,25µM*,61,4%
COc1cc(Nc2ncc3c(n2)CCN(Cc2cc(Br)cs2)C3)cc(OC)c1,5%,x,5%,-25%,14,x
O=C1CC(c2ccccc2)CC(O)=C1C=NCCN1CCNCC1 (stereo not given),-6%,-1%,-23%[11.4 µM],0%,32,3%
Cc1ccc(Cl)cc1S(=O)(=O)N1CCC(C(=O)NC2CCN(Cc3ccccc3)CC2)CC1,4%,8%,-6%,-14%,-72*,-2%
CCC(=O)Oc1c(S(=O)(=O)c2ccc(C)cc2)c(C)nn1C(C)(C)C,-3%,-1%,11%,0%,26,-9%
O=C(N[C@@H]1c2ccccc2C2(CCN(C(=O)c3ccc4c(c3)OCCO4)CC2)[C@H]1O)c1cccnc1,x,x,x,-1%,x,x
Cc1ccc2nc(SCC(=O)Nc3cc([N+](=O)[O-])ccc3F)[nH]c2c1,2%,-5%,-18%,-30%,-91*,-14%
COc1ccc(OC)c2sc(N(CCCN(C)C)C(=O)CCS(=O)(=O)c3ccccc3)nc12,-8%,x,3.2µM*,35µM*,16,3%
O=c1cc(-c2ccc(F)cc2F)[nH]c2ccc(F)cc12,x,4%[89.2 µM],x,x,x,x
CC1=C/C(=C(/c2cc(C)c(O)c(Br)c2)c2ccccc2S(=O)(=O)O)C=C(Br)C1=O,u,-22%,45µM*,-55%,-1,u
O=C(c1ccc2oc(CCCc3ccccc3)nc2c1)N1CCCC(CCCO)C1 (stereo not given),-3%,x,-15%,-16%,-61*,-2%
CCN1CCN(C(=O)C2CCCN(S(=O)(=O)c3cc(Cl)ccc3Cl)C2)CC1 (stereo not given),-4%,x,2%,u,u,-27%
CCOc1ccccc1C(=O)Nc1cc2c(cc1N1CCOCC1)n(C)c(=O)n2C,-5%,x,-8%,-20%,-112*,x
Cc1cc(C)cc(C(=O)N2CC(=O)Nc3ccccc32)c1,3%,-18%,7%,-7%,-81*,5%
SMILES,Tb PYK inh,Giardia FBPA inh,Sm TGR block,FMDV antiviral,HCMV antiviral,RE007 growth inh
CC(O)(COc1ccccc1)c1ccc2c(c1)CN(Cc1cccnc1)CCO2 (stereo not given),x,x,x,-19%,x,x
O=C(NCc1cccc(Br)c1)c1cnn(-c2ccc(F)cc2)c1-n1cccc1,-7%,x,-13%,-18%,-23,x
Cc1cccc(NC(=O)C2CCCN(S(=O)(=O)c3cnc[nH]3)C2)c1C (stereo not given),2%,x,u,6%,6,x
COc1ccc(NC(=O)CN2CCCN(Cc3ccc(Cl)cc3)S2(=O)=O)cc1Cl,0%,x,2%,0%,-30,x
CCN1C(=O)C(Cc2nc3ccccc3c(=O)n2C)c2cc(C)ccc21 (stereo not given),-4%,x,9%,-17%,-10,x
O=C1c2ccc([N+](=O)[O-])cc2NC(c2ccco2)N1/N=C/c1ccco1 (stereo not given),-4%,-23%,40µM*,-3%,-11,-27%
O=C(NCCN1CCCCC1)c1ccc(Cn2c(SCc3cccc(F)c3)nc3cccnc32)cc1,-3%,x,6%,-10%,u,x
COC(=O)C1C[C@@H]2C3=C(C(=O)[C@@](C)(NC(=O)c4ccccc4)C3[C@H](C(=O)OC)C1)[C@H](C)n1c(=O)n(-c3ccccc3)c(=O)n12 (stereo not given in full),x,3%,x,x,x,x
CCOc1ccc(S(=O)(=O)c2c(C(=O)c3ccc(C)cc3)cnc3cc4c(cc23)OCCO4)cc1,-2%,-1%,-4%,10%,-62*,15%
CC1(C)OC(=O)C(=Cc2ccc(-c3ccc(Cl)c(C(=O)O)c3)o2)C(=O)O1,16µM*,-16%,-6%,3%,-3,43%
COc1cc(-c2cc(C)c3cccc(OC)c3n2)cc2c1OCCN(C(=O)Cn1nc(C)cc1C)C2,x,x,x,15%,x,x
CCc1ccc(C(O)c2ncc(-c3ccccc3Cl)[nH]2)cc1 (stereo not given),-3%,x,x,63%,-96*,-8%
COc1ccc(C2SCC(=O)Nc3c2c(=O)[nH]n3C2CCCCCC2)cc1 (stereo not given),-13%,-2%,40µM*,-28%,27,13%
COCc1cc(=O)n2[nH]c(C)c(-c3ccc(Cl)cc3)c2n1,-9%,x,x,u,-14,-4%
COC(=O)C(O)(c1ccc(NC(=O)Oc2ccccc2)cc1)C(F)(F)F (stereo not given),-2%,1%,-8%,36%,-29,8%
CCN1C[C@@H]2[C@@H]3C(=O)N(Cc4ccccc4)C(=O)[C@@H]3[C@](CC)(C1=O)N2C(=O)c1ccc(Cl)cc1,x,x,x,x,-5,x
Cc1ccccc1CC1(CO)CCCN(Cc2ccc(C#CC(C)(C)O)cc2)C1 (stereo not given),-3%,0%,7%[57.1 µM],15%,-27,9%
O=C1C(O)=C(O)C(=O)C(O)=C1O,-12%,13µM*,x,10%,x,x
C=CCNc1cccc2c1S(=O)(=O)N[C@@H](CC(C)C)CO2,x,x,x,x,4,x
Cc1ccc(CNC(=O)c2cnc(N(C)C)nc2)cc1,-1%,x,-7%,-2%,-1,x
COc1ccccc1OCC(=O)Sc1ccc(C)cc1,u,-2%,7.1µM*,u,21,u
COc1cccc([C@@H]2Oc3ccc(OC)cc3C(=O)[C@H]2OC(=O)N[C@H]2CCCc3ccccc32)c1,x,-5%,x,x,x,x
